Experimental data: the supplement of paper PMC6555819

Test system: THRa:RXRa (NR concentration 90 nM, RXRa partner concentration 90 nM)
Experiment: PBM binding z-score (relative to random genomic background probes); higher = stronger binding; sequences stand for … in GC…GCGATTGACAGCGTAGAATGAAGG
How it was run: (§1)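 Each nuclear receptor dimer, without ligand, was incubated for 1 h on custom Agilent 4×180K protein-binding microarrays. Binding was detected with antibodies against each partner (one per run), and scanned fluorescence was regression-normalized. The binding z-scores are referenced to random human genomic background probes.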

Row | Sequence | PBM binding z-score
1 | TCGAGTAGGTTACCAATCGGGCATTCAGCTTTCT | -0.223
2 | ATCACTAGGTAAAGTTCAGTGAAAGATCGATAGA | 1.24
3 | CCTATTACTTGACCATAAGGGCAACCGAAGCTCG | 1.84
4 | CCTCGGAGGACAGGAGGTCAGAGCTGTCCGCTTT | 2.67
5 | TCTATTAATTGAAGGGCAACCGACGAGTCCGTTT | 0.258
6 | ATCGCTAGGTAAAGTTCAGTGAAAGATCGATAGA | 0.617
7 | ACTAGCAGGCCAGGGGTCACTCAAGATTAGTCCG | 3.5
8 | AGAATGAGGTTAGTAAGATCAGGGAATTGCGGTC | 1.33
9 | CTTGAAAGGTCGGTTGAGGTGAGTATACGGATAA | 4.93
10 | TGAATGAGGTAATAAGATCAGGGAACGTTGCAAA | 0.991
11 | TCGAGTAGGTTAGCAATGGGGCATTCAGCTTTCT | -0.27
12 | CAAACTAGGTCAAAGGTCACAGTCGAGCCAACCA | 5.02
13 | CTCCCAAGGTGAACAAGGTCGTTGATTACTATTC | 3.19
14 | GGAACTAGGGCAAGTTGATAGCAGAGTTTGATGG | 0.0165
15 | AGACAAAGTTCATCTAGGTAACGTAAGATATGCT | 3.07
16 | TGAATGAGGTTACAAGATCAGGGAACGTTGCAAA | 2.2
17 | GCTATTAGTTGAAAGGGCGACCGAATGATTCTCG | -0.155
18 | TCTTGTAGATCAATAGAGGTTATGAAAGTGCGCT | 2.33

Test system: THRa homodimer (NR concentration 90 nM)
Experiment: as above
How it was run: as §1

Row | Sequence | PBM binding z-score
19 | TCATATAGGTATAAGGTGAAAGTCGGTGTGGTAA | 2.4
20 | GCTATTAGTTGAAAGAGCAACCGAATGATTCTCG | -0.896
21 | ACTAGCAGGCCATGTTTGGGTCACTCAAACAAAG | 1.21
22 | ATCTCTAGGTAACAAGTTCACTGAAAGAGAGGAC | 1.03
23 | TCTGCTAGGGCAACGATGGTCAGCTAATCTGCTA | -0.978
24 | GCTTGTAGATCAAGGTAAAGAAAGACTAAGCTAA | -0.807
25 | TCTGCTAAGTCAACGATGGTCAGCTAATCTGCTA | -1.37
26 | CCTACTGGGCCACGAAAGGTCGTTGATTCAGTGA | -0.153
27 | CAAACTAGGTCGAGAGGTCAAAGTCCGCTTCCCG | 1.8
28 | ACAGACAGGTGATGAAGGTAAGTCAGGCTATCAT | -0.25
29 | ATCGAACGGTCGAAGGTGAGTATACCCACCCGAA | -0.481
30 | AGAATGAGGTTAAGATCAGGGAAACAGAATACAT | 0.768
31 | ATATGTAGGTTAACGGTCATTCAGGTTGGTTCGC | 0.747
32 | TCTGCTAGGTCAGATGGTCAGCTAACGAGCTGCC | -0.192
33 | TCTGCGAGGTCAGTTGGTCAGCTAACGAGCTGCC | 1.39
34 | TCGAGTAGGGTAGTCGGGGCATTCAGCCAACATA | 0.185
35 | AGAATGAGGTTACCAATGATCAGGGAAACGCTTG | 0.788
36 | GCGACTGGGGCAAAGCGGGTTACCATAAGGTTGG | 0.0771
37 | AGAATGAGGTTATTAAGATCATGGAATTGCGGTC | 0.524
38 | GCGACTGGGGCATCAGCAGGTTACCCTAACTTAA | 0.628

Row | Sequence | PBM binding z-score
39 | CCTACTGGGCCACGAAAGGTCATTGTTTCAGTGA | 0.739
40 | CCCACTGGGCCATCAGGTCATTGATATCAACGTT | 3.16
41 | TCGAGTAGGTTACCAATCGGGCATTCAGCTTTCT | -1.47
42 | ATCACTAGGTAAAGTTCAGTGAAAGATCGATAGA | 0.158
43 | CCTATTACTTGACCATAAGGGCAACCGAAGCTCG | 1.86
44 | CCTCGGAGGACAGGAGGTCAGAGCTGTCCGCTTT | 0.822
45 | TCTATTAATTGAAGGGCAACCGACGAGTCCGTTT | 0.559
46 | ATCGCTAGGTAAAGTTCAGTGAAAGATCGATAGA | -0.888
47 | ACTAGCAGGCCAGGGGTCACTCAAGATTAGTCCG | 1.05
48 | AGAATGAGGTTAGTAAGATCAGGGAATTGCGGTC | 0.245
49 | CTTGAAAGGTCGGTTGAGGTGAGTATACGGATAA | 1.42
50 | TGAATGAGGTAATAAGATCAGGGAACGTTGCAAA | -0.205
51 | TCGAGTAGGTTAGCAATGGGGCATTCAGCTTTCT | -0.716
52 | CAAACTAGGTCAAAGGTCACAGTCGAGCCAACCA | 2.38
53 | CTCCCAAGGTGAACAAGGTCGTTGATTACTATTC | 2.26
54 | GGAACTAGGGCAAGTTGATAGCAGAGTTTGATGG | -0.214
55 | AGACAAAGTTCATCTAGGTAACGTAAGATATGCT | 0.133
56 | TGAATGAGGTTACAAGATCAGGGAACGTTGCAAA | 0.329
57 | GCTATTAGTTGAAAGGGCGACCGAATGATTCTCG | -0.468
58 | TCTTGTAGATCAATAGAGGTTATGAAAGTGCGCT | -0.187
